Among the data in PubChem BioAssay (NCI) are growth values, retold here.

Test in all cases: NCI-60 one-dose screen, 48 h (100 = growth as untreated, 0 = no growth, -100 = all killed)
Holding throughout (settings): 10 µM

Experiment [1] has as its system NCI-H23 lung.
For experiment [2], the system named is NCI-H226 lung.
The test system of experiment [3] is NCI-H322M lung.
The subject of experiment [4] is HOP-62 NSCLC.
Experiment [5] deals with NCI-H460 lung.
Experiment [6] concerns NCI-H522 lung.
Experiment [7] has as its system A549/ATCC NSCLC.
In experiment [8] the test system is 786-0 renal.
Experiment [9] relates to COLO 205 colon.
Experiment [10] relates to DU-145 prostate.
Experiment [11] deals with K-562 leukemia.
For experiment [12], the system named is MALME-3M melanoma.
Experiment [13] has as its system MDA-MB-231 breast.
Experiment [14] deals with RXF 393 renal.
The test system of experiment [15] is SF-268 CNS.
The subject of experiment [16] is SF-295 CNS.
Experiment [17] relates to SF-539 CNS.
The subject of experiment [18] is UACC-257 melanoma.
Experiment [19] relates to M14 melanoma.

This is part of a sample that, as a whole, favours compounds with a hit. Of some 83,000 tested, about 20% had one in any assay.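 Treatment: one concentration, 48 hours, 96-well format. Scoring: percent growth, with anything below 10 considered active.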 Values without a mark were called inactive. Activity calls are given as the source filed them.

Take `Nc1nc(OCc2ccccc2)c2[nH]cnc2n1`: the growth in [1] is 93.6%; in experiment [2], 96%; in experiment [3], 118%; in experiment [4], 100%; in experiment [5], 107%; in experiment [6], 86.5%. Besides, the growth in experiment [7] is 105%; in experiment [8] it was 87.1%; in experiment [9] it was 114%; in experiment [10], 99.2%; in experiment [11], 80.4%; in experiment [12], 98.3%. Also, the growth in experiment [13] is 97.9%; in [14] it was 98.8%; in experiment [15], 109%; in [16] it was 96.8%; in experiment [17] it was 89.7%; in [18], 97.8%. The growth in [19] is 90.6%.

Take `N#CCCN(CCCN1CCOCC1)CN1C(=O)c2ccccc2C1=O`: the growth in [1] was 102%; in experiment [2] it was 97.9%; in experiment [3] it was 90.8%; in experiment [4], 105%; in [5], 111%; in experiment [6], 92%. The growth in experiment [7] is 105%; in [8] it was 111%; in [9], 109%; in [10], 109%; in experiment [11], 91.6%; in [12], 87.6%. Besides, the growth is 113% in experiment [13]; 98% in experiment [14]; 115% in experiment [15]; 98.6% in experiment [16]; 110% in [17]; 107% in experiment [18]. The growth in [19] was 125%.

In the case of `COc1ccc2c(NCCCCCCCCNc3c4ccccc4nc4cc(OC)ccc34)c3ccccc3nc2c1`, the growth was -92.2% (active) in experiment [1]; -65.3% (active) in experiment [2]; -74.3% (active) in experiment [3]; -99.2% (active) in [4]; -100% (active) in experiment [5]; -74.1% (active) in [6]. In addition, the growth in [7] is -64.7% (active); in experiment [8], -100% (active); in [9], -100% (active); in experiment [10], -100% (active); in experiment [11], -100% (active); in experiment [12] it was -98.1% (active). Also, the growth is -89.5% (active) in [13]; -74.3% (active) in experiment [14]; -99.3% (active) in experiment [15]; -92.1% (active) in [16]; -100% (active) in experiment [17]; -88.8% (active) in [18]. The growth in experiment [19] is -100% (active).

For the molecule `O=C(O)c1cc([N+](=O)[O-])ccc1Cl`, the growth is 104% in experiment [1]; 107% in experiment [2]; 117% in [3]; 113% in [4]; 114% in [5]; 73% in experiment [6]. In addition, the growth in [7] is 95.3%; in experiment [8] it was 99.2%; in [9] it was 107%; in experiment [10], 121%; in [11] it was 97.7%; in experiment [12], 131%. For the same molecule, the growth in experiment [13] is 101%; in [14] it was 112%; in [15], 114%; in [16], 101%; in experiment [17], 105%; in [18], 99.5%. Further, the growth in [19] is 114%.

As to `COc1ccccc1NC(=O)c1cc2cc(Br)ccc2cc1O`, the growth in [1] is 4.53% (active); in [2] it was 8.51% (active); in [3], 22.6%; in experiment [4], 6.34% (active); in [5] it was 2.06% (active); in experiment [6], -24.5% (active). Moreover, the growth is 3.54% (active) in experiment [7]; 14.1% in [8]; 50.8% in [9]; 27% in experiment [10]; 7.54% (active) in experiment [11]; -1.45% (active) in experiment [12]. In addition, the growth in [13] was 3.51% (active); in [14], 39%; in experiment [15], 17.8%; in experiment [16] it was 11.3%; in [17] it was 0.0916% (active); in [18] it was -21% (active). In addition, the growth in experiment [19] was 19.6%.

As for `O=C1C=C(Nc2ccc([N+](=O)[O-])cc2)c2ccccc2C1=O`, the growth in experiment [1] is 30.1%; in [2] it was 77.6%; in experiment [3], 75.3%; in [4], 51.9%; in experiment [5] it was 46.4%; in experiment [6], 21.5%. Besides, the growth in experiment [7] was 33.3%; in experiment [8], 66.6%; in experiment [9], 105%; in experiment [10], 68.9%; in experiment [11] it was 13.2%; in [12], 51.6%. The growth was 22.5% in experiment [13]; 69.2% in experiment [14]; 55.6% in experiment [15]; 53.1% in experiment [16]; 36.8% in experiment [17]; 48.8% in experiment [18]. Besides, in experiment [19], the growth was 13.3%.

With `S=c1[nH]ccn1-c1ccccc1Cl`, the growth in experiment [1] is 112%; in [2], 113%; in experiment [3] it was 133%; in experiment [4], 112%; in experiment [5], 117%; in [6] it was -30.9% (active). For the same molecule, the growth in experiment [7] was 53.8%; in experiment [8], 109%; in experiment [9], 117%; in experiment [10], 106%; in experiment [11], 101%; in [12] it was 120%. The growth in [13] is 120%; in experiment [14], 114%; in [15], 108%; in experiment [16] it was 100%; in [17], 103%; in [18], 22.9%. In addition, the growth in experiment [19] is 108%.

For the molecule `COc1cc2c3c(n(C)c(=O)c2cc1OC)-c1cc2c(cc1C3=O)OCO2`, the growth was 71.9% in experiment [1]; 66.9% in experiment [2]; 89.9% in experiment [3]; 45.1% in experiment [4]; 29.3% in experiment [5]; 1.48% (active) in experiment [6]. The growth was 81.8% in [7]; 77.1% in [8]; 72.5% in [9]; 56.5% in [10]; 40.8% in [11]; 81.6% in [12]. Besides, the growth in [13] was 97.1%; in experiment [14] it was 75.7%; in [15], 59.3%; in experiment [16], 29.4%; in [17] it was 63.7%; in experiment [18], 78.2%. For the same molecule, the growth in experiment [19] was 63%.
